Assay results published in PubChem BioAssay AID1159580 (chemical genetic matrix, 2015).
Where “and” joins values, the source holds several entries; their conditions need not be identical. Equal values may be shown once. Out of some 5,500 compounds screened, about 2,000 (36%) were called active. Not shown: some 18% with an inconclusive outcome. Rule as the data show it: active = normalized growth mostly below about 0.91 (no sharp cut-off); inconclusive = no clear call, values can overlap the other calls; inactive = mostly above about 0.92. This is one part of the list.

Assay: chemical genetic growth profiling, strain panel (AID 1159580);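 also: tested at 20 µM; growth read once vehicle control cultures reached saturation at 30 °C; 1 = growth at the plate median or of vehicle wells; lower values mean less growth of the strain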
Conditions: S. cerevisiae deletion strains, growth OD

Measured: normalized growth

OC[C@H]1O[C@@H](Oc2ccc(O)cc2)[C@H](O)[C@@H](O)[C@@H]1O
inactive: locus YAL013W, strain DEP1, hits give low values 1.02 | locus YAL021C, strain ccr4, hits give low values 0.993 | locus YAL026C, strain drs2, hits give low values 1.02 | locus YAL030W, strain snc1, hits give low values 1.01 | locus YBL061C, strain skt5, hits give low values 1.02 | locus YBR009C, strain hhf1, hits give low values 1.02 | locus YBR021W, strain FUR4, hits give low values 0.988 | locus YBR023C, strain chs3, hits give low values 1.01 | locus YBR171W, strain sec66, hits give low values 1.01 | locus YBR229C, strain ROT2, hits give low values 1.02 | locus YBR231C, strain swc5, hits give low values 1 | locus YBR279W, strain paf1, hits give low values 1.01 | locus YCL011C, strain gbp2, hits give low values 1.01 | locus YCL016C, strain dcc1, hits give low values 0.992 | locus YCL029C, strain bik1, hits give low values 1.04 | locus YCL069W, strain vba3, hits give low values 1.01 | locus YCR088W, strain abp1, hits give low values 1.02 | locus YDL005C, strain med2, hits give low values 1.01 | locus YDL035C, strain GPR1, hits give low values 1 | locus YDL040C, strain nat1, hits give low values 1 | locus YDL074C, strain BRE1, hits give low values 1.03 | locus YDL101C, strain DUN1, hits give low values 1.02 | locus YDL134C, strain PPH21, hits give low values 1.02 | locus YDL185W, strain tfp1, hits give low values 1.02 | locus YDL192W, strain arf1, hits give low values 1.03 | locus YDR001C, strain nth1, hits give low values 1 | locus YDR069C, strain doa4, hits give low values 1.01 | locus YDR101C, strain arx1, hits give low values 1.01 | locus YDR137W, strain rgp1, hits give low values 1.02 | locus YDR159W, strain sac3, hits give low values 1.05 | locus YDR162C, strain NBP2, hits give low values 1.03 | locus YDR195W, strain ref2 1 | locus YDR297W, strain sur2, hits give low values 1 | locus YDR318W, strain mcm21, hits give low values 1.02 | locus YDR334W, strain swr1, hits give low values 1 | locus YDR335W, strain msn5, hits give low values 1.02 | locus YDR388W, hits give low values 1.01 | locus YDR392W, strain spt3, hits give low values 1.02 | locus YDR502C, strain sam2, hits give low values 1.01 | locus YEL003W, strain gim4, hits give low values 1.01 | locus YEL037C, strain rad23, hits give low values 0.999 | locus YEL061C, strain CIN8 (second series), hits give low values 1.01 | locus YEL061C, strain CIN8, hits give low values 1.01 | locus YER015W, strain faa2, hits give low values 1.01 | locus YER016W, strain bim1, hits give low values 1.01 | locus YER110C, hits give low values 1.03 | locus YER111C, strain swi4, hits give low values 1.01 | locus YER155C, strain BEM2 (second series), hits give low values 1.03 | locus YER155C, strain BEM2, hits give low values 0.999 | locus YER167W, strain BCK2, hits give low values 1.01 | locus YFR010W, strain ubp6, hits give low values 1.01 | locus YGL078C, strain dbp3, hits give low values 1.03 | locus YGL086W, strain mad1, hits give low values 1.01 | locus YGL167C, strain pmr1, hits give low values 1.02 | locus YGL173C, strain kem1, hits give low values 1.02 | locus YGL227W, strain vid30, hits give low values 1.01 | locus YGL240W, strain doc1, hits give low values 1.02 | locus YGL248W, strain PDE1, hits give low values 1.01 | locus YGL253W, strain hxk2, hits give low values 1.03 | locus YGR078C, strain PAC10, hits give low values 1.03 | locus YGR135W, strain pre9, hits give low values 1.03 | locus YGR252W, strain gcn5, hits give low values 1.02 | locus YHR013C, strain ard1, hits give low values 1.02 | locus YHR027C, strain rpn1, hits give low values 1.01 | locus YHR030C, strain SLT2, hits give low values 1 and 0.962 | locus YHR079C, strain IRE1 (second series), hits give low values 1.02 | locus YHR079C, strain IRE1, hits give low values 0.973 | locus YHR094C, strain hxt1, hits give low values 1.02 | locus YHR129C, strain ARP1, hits give low values 1.01 | locus YHR142W, strain chs7, hits give low values 1.01 | locus YHR200W, strain rpn10, hits give low values 1.02 | locus YIL066C, strain RNR3, hits give low values 1.01 | locus YIL073C, strain SPO22, hits give low values 1.08 | locus YIL125W, strain kgd1, hits give low values 1.02 | locus YIR030C, strain dcg1, hits give low values 1.01 | locus YJL092W, strain hpr5, hits give low values 1.01 | locus YJL095W, strain BCK1 (second series), hits give low values 1 | locus YJL095W, strain BCK1, hits give low values 1.04 and 0.973 | locus YJL115W, strain asf1, hits give low values 1 | locus YJL129C, strain trk1, hits give low values 1.03 | locus YJL134W, strain LCB3, hits give low values 1 | locus YJL154C, strain vps35, hits give low values 1.01 | locus YJL164C, strain tpk1, hits give low values 1.01 | locus YJL166W, strain qcr8, hits give low values 1.02 | locus YJL168C, strain set2, hits give low values 1.02 | locus YJL187C, strain SWE1 (second series), hits give low values 1.03 | locus YJL187C, strain SWE1, hits give low values 1.02 | locus YJR066W, strain TOR1, hits give low values 0.959 | locus YKL009W, strain mrt4, hits give low values 1.02 | locus YKL068W, hits give low values 1.01 | locus YKL085W, strain MDH1 (second series), hits give low values 1.01 | locus YKL085W, strain MDH1, hits give low values 1.01 | locus YKL160W, strain elf1, hits give low values 1 | locus YKR001C, strain vps1, hits give low values 1.03 | locus YKR026C, strain gcn3, hits give low values 1.01 | locus YKR091W, strain srl3, hits give low values 1 | locus YLL001W, strain dnm1, hits give low values 1.01 | locus YLL026W, hits give low values 1.01 | locus YLL041C, strain sdh2, hits give low values 1.03 | locus YLR027C, strain aat2, hits give low values 1.01 | locus YLR039C, strain RIC1, hits give low values 1.06 | locus YLR058C, strain SHM2, hits give low values 1.04 | locus YLR102C, strain apc9, hits give low values 1.02 | locus YLR113W, strain HOG1, hits give low values 0.944 | locus YLR221C, strain rsa3, hits give low values 1.01 | locus YLR258W, strain gsy2, hits give low values 1.01 | locus YLR262C, strain YPT6 (second series), hits give low values 1.03 | locus YLR268W, strain sec22, hits give low values 1.03 | locus YLR320W, strain mms22, hits give low values 1.03 | locus YLR330W, strain CHS5, hits give low values 1.01 | locus YLR342W, strain FKS1, hits give low values 1.01 | locus YLR357W, strain rsc2, hits give low values 1.03 | locus YLR370C, strain arc18, hits give low values 1.01 | locus YLR371W, strain rom2, hits give low values 1.01 | locus YLR384C, strain iki3, hits give low values 1.03 | locus YLR418C, strain cdc73, hits give low values 1.06 | locus YML016C, strain PPZ1, hits give low values 1 | locus YML032C, strain rad52, hits give low values 1.03 | locus YML120C, strain ndi1, hits give low values 1.01 | locus YML124C, strain tub3, hits give low values 1.02 | locus YMR058W, strain fet3, hits give low values 1.01 | locus YMR078C, strain ctf18, hits give low values 1.04 | locus YMR125W, strain sto1, hits give low values 1.03 | locus YMR129W, hits give low values 1.01 | locus YMR205C, strain PFK2, hits give low values 1 | locus YMR223W, strain ubp8, hits give low values 1.02 | locus YMR231W, strain pep5, hits give low values 1.01 | locus YMR307W, strain GAS1, hits give low values 0.945 | locus YNL067W, strain RPL9B, hits give low values 1.02 | locus YNL071W, strain lat1, hits give low values 1.01 | locus YNL183C, strain NPR1, hits give low values 0.963 | locus YNL209W, strain ssb2, hits give low values 1.02 | locus YNL233W, strain BNI4, hits give low values 1.02 | locus YNL248C, strain rpa49, hits give low values 1.03 | locus YNL250W, strain rad50, hits give low values 1.05 | locus YNL271C, strain bni1, hits give low values 1.02 | locus YNL298W, strain CLA4, hits give low values 1.02 | locus YNL307C, strain MCK1, hits give low values 1.02 | locus YNL322C, strain KRE1 (second series), hits give low values 1 | locus YNR049C, strain mso1, hits give low values 1.02 | locus YNR052C, strain pop2, hits give low values 1.03 | locus YOL006C, strain TOP1, hits give low values 1.06 | locus YOL012C, strain htz1 0.901 | locus YOL147C, strain pex11, hits give low values 1.01 | locus YOR001W, strain rrp6, hits give low values 1.01 | locus YOR061W, strain CKA2, hits give low values 1.02 | locus YOR069W, strain VPS5, hits give low values 1.01 | locus YOR070C, strain gyp1, hits give low values 1.01 | locus YOR080W, strain dia2, hits give low values 1 | locus YOR083W, strain WHI5, hits give low values 0.992 | locus YOR106W, strain vam3, hits give low values 0.992 | locus YOR136W, strain idh2, hits give low values 1.03 | locus YOR144C, strain elg1, hits give low values 1.02 | locus YOR184W, strain ser1, hits give low values 1.05 | locus YOR231W, strain MKK1, hits give low values 0.958 | locus YOR265W, strain rbl2, hits give low values 0.991 | locus YOR270C, strain vph1, hits give low values 1.05 | locus YOR290C, strain snf2, hits give low values 0.993 | locus YOR316C, strain cot1, hits give low values 1.02 | locus YPL051W, strain arl3, hits give low values 0.989 | locus YPL055C, strain LGE1, hits give low values 1.04 | locus YPL078C, strain atp4, hits give low values 1.01 | locus YPL106C, strain sse1, hits give low values 0.995 | locus YPL240C, strain hsp82, hits give low values 1.01 | locus YPL241C, strain CIN2, hits give low values 1.01 | locus YPL256C, strain CLN2, hits give low values 0.977 | locus YPR119W, strain clb2, hits give low values 1.03 | locus YPR141C, strain kar3, hits give low values 1.02 | locus YPR163C, strain tif3, hits give low values 1.03 | locus YPR167C, strain met16, hits give low values 1.03 | strain wtn01, hits give low values 1.02
